Reference: PubChem BioAssay
Active and inactive are the calls of the source. Unless noted, the rule behind the calls is not given here.

Columns and labels:
[1] = anti-His antibody binders, primary screen, artefact control for SMM control protein annotation, biochemical, small-molecule microarray, 635 nm fluorescence (AID 1128); settings: anti-His Alexa647 antibody binding, higher = more signal;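 note: score merges feature fluorescence with signal-to-noise for each printed compound spot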
[2] = test system: Human papillomavirus type 1a E7 protein (residues 1-88); assay: HPV1a E7 small-molecule binders, primary screen, biochemical, small-molecule microarray, residues 1-88, 635 nm (AID 1129); settings: small-molecule microarray binding, fluorescence 635 nm; higher = more signal
[3] = biological target: Focal adhesion kinase 1 (Homo sapiens) (UniProt Q05397); assay: small-molecule microarray binders of FAK, primary screen, biochemical, 635/667 nm fluorescence, BSA, DTT (AID 1130); settings: PTK2 binding, 635 nm fluorescence, higher = more signal;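 note: composite of spot emission at 667 nm and signal to noise over triplicate slides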
[4] = test system: Fibrinogen (Alexa647-labelled); assay: fibrinogen binders on compound microarrays, profiling panel, artefact control for SMM control-protein annotation, biochemical, small-molecule microarray, 635/667 nm fluorescence (AID 1131); settings: fibrinogen-A647 binding fluorescence, higher = more signal;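 note: z-score merges 667 nm fluorescence with per-spot signal-to-noise over triplicate slides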
[5] = biological target: Follistatin (Homo sapiens) (UniProt P19883); assay: follistatin binders on small-molecule microarrays, primary screen, biochemical, small-molecule microarray, 635/667 nm fluorescence (AID 1132); settings: FST binding, 635 nm fluorescence, higher = more signal
[6] = biological target: Fibroblast growth factor 2 (Homo sapiens) (UniProt P09038); assay: FGF2 binders on small-molecule microarrays, primary screen, biochemical, small-molecule microarray, 635/667 nm fluorescence (AID 1133); settings: small-molecule microarray binding, FGF2, fluorescence 635/667; higher = more signal
[7] = mitochondrial membrane potential change in A549 cells, profiling panel, cell-based, JC-1 fluorescence, basal, 24 h, 100 nL (AID 1138); settings: higher = more signal;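 note: A549 lung adenocarcinoma cells under basal conditions with no added stimulus; test concentration not given here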
Lefty1 = Lefty1 binders on small-molecule microarrays, primary screen, biochemical, small-molecule microarray, 635/667 nm fluorescence (AID 1139); settings: small-molecule microarray binding, fluorescence 635/667; higher = more signal
[8] = test system: wheat germ agglutinin (Triticum aestivum), Alexa647-labelled; assay: wheat germ agglutinin binders on compound microarrays, profiling panel, artefact control for SMM control-protein annotation, biochemical, small-molecule microarray, 635/667 nm fluorescence (AID 1140); settings: WGA-A647 binding, 635 nm fluorescence, higher = more signal;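 note: score merges 667 nm feature emission with signal to noise over triplicate slides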
[9] = biological target: Luciferin 4-monooxygenase (Photinus pyralis) (UniProt P08659); assay: firefly luciferase enzyme inhibitors, primary screen, biochemical, luminescence, purified enzyme, 2006 set (AID 1141); settings: SteadyGlo luminescence, 30 min, higher = more signal, called active from +8 up or from −8 down;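 note: cell-free assay with purified firefly luciferase at 100 ng per well in PBS; test concentration not given here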
[10] = test system: Wnt5a (protein binding on small-molecule microarray); assay: Wnt5a binders on small-molecule microarray, primary screen, biophysical, 635/667 nm fluorescence (AID 1142); settings: 635 nm fluorescence, higher = more signal;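 note: fluorescence read at 667 nm with signal to noise per printed feature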
[11] = cell viability in Huh7 cells, primary screen, cytotoxicity control for HCV replication inhibitor project, CellTiter-Glo luminescence, basal, 48 h (AID 1143); settings: Huh7 HCV replicon, higher = more signal, called active from +8 up or from −8 down;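 note: Huh7 hepatoma cells carrying a hepatitis C replication reporter with no stimulus; test concentration not given here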
[12] = P. aeruginosa biofilm formation inhibitors, primary screen, PAO1 strain, BacTiter-Glo luminescence, LB-PBS (AID 1144); settings: 12 h, higher = more signal
[13] = CREB reporter modulators without forskolin, primary screen, cell-based, PC12, CRE-LacZ reporter, unstimulated (AID 1145); settings: no forskolin, luminescence, 4.5 h, higher = more signal, called active from +8 up or from −8 down
[14] = CREB reporter modulators under forskolin, primary screen, cell-based, PC12, CRE-LacZ reporter, forskolin-stimulated (AID 1146); settings: luminescence, 4.5 h, higher = more signal, called active from +8 up or from −8 down;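 note: PC12 cells with 6xCRE LacZ reporter stimulated by forskolin 10 µM; beta-galactosidase reporter signal reflecting CREB driven transcription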
[15] = biological target: Streptavidin (Streptomyces avidinii) (UniProt P22629); assay: streptavidin binders on small-molecule microarray, primary screen, artefact control for SMM compound annotation, biophysical, 635/667 nm fluorescence (AID 1147); settings: streptavidin binding, higher = more signal;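 note: signal reflects streptavidin binding to arrayed compounds as a control protein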
[16] = small-molecule binders of probe aInhba, primary screen, biochemical, small-molecule microarray, 635/667 nm fluorescence (AID 1148); settings: higher = more signal;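 note: score merges 667nm spot fluorescence with signal-to-noise for antibody binding to printed compounds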
Torsin-1A (Homo sapiens) [17] = biological target: Torsin-1A (Homo sapiens) (UniProt O14656); assay: torsin A binders from cell lysate, primary screen, small-molecule microarray, wild-type, 635/667 nm (AID 1149); settings: COS7 hTOR1A-WT lysate, 635 nm fluorescence, higher = more signal
Torsin-1A (Homo sapiens) [18] = biological target: Torsin-1A (Homo sapiens) (UniProt O14656); assay: small-molecule binders of mutant TOR1A in lysate, primary screen, cell lysate, small-molecule microarray, COS7 lysate, 635/667 nm fluorescence (AID 1150); settings: COS7 hTOR1A mutant lysate, 635 nm fluorescence, higher = more signal;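 note: score pools 667 nm emission and signal to noise measuring lysate protein binding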
[19] = test system: Sonic hedgehog protein (Shh); assay: small-molecule binders of Shh protein, primary screen, biochemical, small-molecule microarray, 635/667 nm fluorescence (AID 1151); settings: small-molecule microarray binding, 635 nm fluorescence; higher = more signal;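 note: Shh protein binding to compounds spotted on small-molecule microarray slides; score combines spot fluorescence intensity with signal-to-noise across triplicate slides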

Focal adhesion kinase 1 (Homo sapiens), sequence (Q05397 whole entry, looked up): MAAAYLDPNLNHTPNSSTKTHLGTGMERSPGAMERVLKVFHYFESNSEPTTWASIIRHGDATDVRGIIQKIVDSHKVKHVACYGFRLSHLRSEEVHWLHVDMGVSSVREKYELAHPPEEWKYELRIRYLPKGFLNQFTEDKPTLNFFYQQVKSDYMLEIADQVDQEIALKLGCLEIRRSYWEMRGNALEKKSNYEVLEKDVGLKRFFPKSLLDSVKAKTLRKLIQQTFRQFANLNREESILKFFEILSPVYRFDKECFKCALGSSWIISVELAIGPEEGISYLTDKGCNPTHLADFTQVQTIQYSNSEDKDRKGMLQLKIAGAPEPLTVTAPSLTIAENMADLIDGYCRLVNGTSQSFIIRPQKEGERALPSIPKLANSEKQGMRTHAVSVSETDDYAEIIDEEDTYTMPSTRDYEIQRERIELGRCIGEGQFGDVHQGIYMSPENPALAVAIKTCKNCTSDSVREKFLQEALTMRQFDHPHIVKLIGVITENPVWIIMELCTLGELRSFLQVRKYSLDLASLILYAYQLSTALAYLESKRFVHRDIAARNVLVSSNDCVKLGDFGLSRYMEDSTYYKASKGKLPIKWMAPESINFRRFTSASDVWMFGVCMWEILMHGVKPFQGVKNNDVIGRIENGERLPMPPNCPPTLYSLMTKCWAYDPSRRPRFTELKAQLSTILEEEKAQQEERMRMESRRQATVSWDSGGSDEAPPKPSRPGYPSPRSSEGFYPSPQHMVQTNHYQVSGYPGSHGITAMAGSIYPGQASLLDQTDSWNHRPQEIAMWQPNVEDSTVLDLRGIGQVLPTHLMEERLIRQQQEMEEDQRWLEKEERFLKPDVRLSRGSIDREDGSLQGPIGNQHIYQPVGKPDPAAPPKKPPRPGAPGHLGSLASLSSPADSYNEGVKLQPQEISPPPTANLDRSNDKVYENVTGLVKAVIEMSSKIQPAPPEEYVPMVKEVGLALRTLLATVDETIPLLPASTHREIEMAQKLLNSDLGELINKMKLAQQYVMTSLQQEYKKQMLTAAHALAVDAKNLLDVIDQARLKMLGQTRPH
Follistatin (Homo sapiens), sequence (P19883 whole entry, looked up): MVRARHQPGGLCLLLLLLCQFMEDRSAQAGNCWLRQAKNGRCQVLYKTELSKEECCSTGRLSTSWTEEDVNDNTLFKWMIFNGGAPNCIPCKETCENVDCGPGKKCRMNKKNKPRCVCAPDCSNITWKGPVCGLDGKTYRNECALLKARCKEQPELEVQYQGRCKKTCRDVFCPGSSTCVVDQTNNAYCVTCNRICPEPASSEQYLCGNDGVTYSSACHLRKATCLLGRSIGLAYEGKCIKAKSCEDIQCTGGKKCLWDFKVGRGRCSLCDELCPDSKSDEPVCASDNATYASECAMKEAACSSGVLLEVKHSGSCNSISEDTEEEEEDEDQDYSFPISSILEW
Luciferin 4-monooxygenase (Photinus pyralis), sequence (P08659 whole entry, looked up): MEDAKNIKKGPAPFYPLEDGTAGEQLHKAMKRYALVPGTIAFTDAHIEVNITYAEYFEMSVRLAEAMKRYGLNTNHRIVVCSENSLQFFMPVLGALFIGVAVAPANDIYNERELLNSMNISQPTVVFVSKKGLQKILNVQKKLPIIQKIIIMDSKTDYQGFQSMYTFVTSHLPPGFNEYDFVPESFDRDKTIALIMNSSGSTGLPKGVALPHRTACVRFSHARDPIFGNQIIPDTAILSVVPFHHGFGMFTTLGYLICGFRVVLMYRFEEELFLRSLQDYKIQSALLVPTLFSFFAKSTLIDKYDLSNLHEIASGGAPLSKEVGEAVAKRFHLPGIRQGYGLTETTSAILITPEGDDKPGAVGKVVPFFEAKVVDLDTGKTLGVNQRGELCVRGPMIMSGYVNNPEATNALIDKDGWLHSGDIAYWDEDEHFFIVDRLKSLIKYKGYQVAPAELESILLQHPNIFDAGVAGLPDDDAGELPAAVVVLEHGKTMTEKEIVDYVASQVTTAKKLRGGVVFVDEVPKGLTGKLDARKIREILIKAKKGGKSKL
Streptavidin (Streptomyces avidinii), sequence (P22629 whole entry, looked up): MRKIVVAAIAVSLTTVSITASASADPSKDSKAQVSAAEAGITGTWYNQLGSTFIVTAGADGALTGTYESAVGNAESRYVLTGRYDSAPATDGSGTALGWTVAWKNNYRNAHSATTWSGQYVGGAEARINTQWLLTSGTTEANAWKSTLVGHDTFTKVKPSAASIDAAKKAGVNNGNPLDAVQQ
Torsin-1A (Homo sapiens), sequence (O14656 whole entry, looked up): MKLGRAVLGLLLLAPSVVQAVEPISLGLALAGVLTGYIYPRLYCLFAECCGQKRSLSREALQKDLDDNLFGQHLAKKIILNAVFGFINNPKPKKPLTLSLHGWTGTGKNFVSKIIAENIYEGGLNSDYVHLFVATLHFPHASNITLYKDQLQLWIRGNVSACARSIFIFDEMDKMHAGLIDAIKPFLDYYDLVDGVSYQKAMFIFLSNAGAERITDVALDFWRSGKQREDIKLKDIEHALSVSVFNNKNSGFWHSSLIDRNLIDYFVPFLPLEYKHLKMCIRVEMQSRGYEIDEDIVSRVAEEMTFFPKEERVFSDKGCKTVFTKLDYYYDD
Fibroblast growth factor 2 (Homo sapiens), sequence (P09038 whole entry, looked up): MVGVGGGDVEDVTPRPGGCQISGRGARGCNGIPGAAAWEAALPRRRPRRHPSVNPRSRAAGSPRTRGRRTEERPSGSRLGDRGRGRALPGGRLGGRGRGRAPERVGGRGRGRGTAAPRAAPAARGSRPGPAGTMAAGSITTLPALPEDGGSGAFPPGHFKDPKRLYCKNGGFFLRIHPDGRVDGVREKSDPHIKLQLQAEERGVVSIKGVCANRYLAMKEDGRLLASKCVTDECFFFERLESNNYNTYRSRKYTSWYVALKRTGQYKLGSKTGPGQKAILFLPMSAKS

SMILES | composite z-score [1] | composite z-score [2] | composite z-score [3] | composite z-score [4] | composite z-score [5] | composite z-score [6] | z-score [7] | composite z-score (Lefty1) | composite z-score [8] | z-score [9] | composite z-score [10] | z-score [11] | z-score [12] | z-score [13] | z-score [14] | composite z-score [15] | composite z-score [16] | composite z-score (Torsin-1A (Homo sapiens) [17]) | composite z-score (Torsin-1A (Homo sapiens) [18]) | composite z-score [19]
COc1ccc(CCNC(=O)[C@@H]2c3ccccc3C(=O)N(C3CCCCC3)[C@H]2c2ccc(CO)cc2)cc1 | 1.01 | 0.883 | 1.19 | 0.144 | 0.441 | 1.74 | -0.263 | -0.359 | 0.771 | -0.323 (inactive) | 0.378 | -2.93 (inactive) | -0.0661 (inactive) | -0.295 (inactive) | -0.582 (inactive) | -0.11 | -0.0087 | -0.78 | 0.767 | -0.0203
C=C[C@H](C)[C@H](OC(=O)Nc1ccc(SC)cc1)c1ccc(OCCO)cc1 | 0.677 | 1.05 | 0.0085 | 0.519 | 0.376 | 1.2 | -1.38 | 0.427 | 1.07 | -7.94 (inactive) | 0.448 | -3.53 (inactive) | 0.0722 (inactive) | 7.78 (inactive) | 1.58 (inactive) | 0.374 | -0.0221 | 0.766 | 0.937 | 1.33
N[C@@H](Cc1ccccc1)C(=O)NCc1cn(Cc2ccccc2)nn1 | 0.615 | -0.096 | -0.519 | 0.395 | 1.15 | 0.416 | 0.154 | 0.2 | 0.309 | -0.352 (inactive) | -0.0432 | 0.609 (inactive) | 0.391 (inactive) | 0.381 (inactive) | -0.644 (inactive) | 0.0584 | 0.0464 | 1.14 | 0.186 | 0.822
CCOC(=O)C[C@H]1[C@H](OC(=O)c2cc3ccccc3oc2=O)[C@@H](NC(=O)c2ccc3ccccc3n2)c2cc(OCCCO)ccc2N1C(=O)Cc1ccc(OC)cc1 | 0.357 | 1.18 | 0.277 | 0.953 | 1.06 | 0.509 | 0.57 | 1.06 | 0.275 | 0.798 (inactive) | 0.155 | -0.593 (inactive) | -1.05 (inactive) | -1.23 (inactive) | -0.74 (inactive) | 0.386 | -0.0136 | -0.262 | -0.0557 | 1.56
COc1ccc([Si](C)(C)[C@@H]2[C@@H](CCO)O[C@]3(C(=O)N(Cc4ccccc4)c4ccc(NC(=O)[C@H](C)O)cc43)[C@H]2C)cc1 | 0.888 | 1.21 | 1.04 | 0.851 | 1.2 | 0.462 | -0.955 | 1.29 | 0.417 | 0.265 (inactive) | 0.514 | -7.95 (inactive) | -1.07 (inactive) | 12.2 (active) | -0.161 (inactive) | 0.753 | 0.108 | 1.05 | 0.854 | 1.95
COCCOC(=O)N1C(=O)[C@@]2(c3ccccc31)[C@H](C(=O)NC[C@H](O)c1ccccc1)[C@H]1C(=O)O[C@H](c3ccccc3)[C@H](c3ccccc3)N1[C@@H]2c1ccc(O)cc1 | 1.43 | 1.26 | 0.818 | 0.965 | 1.34 | 1.61 | -1.17 | 1.23 | 0.648 | 0.883 (inactive) | 0.852 | -1.98 (inactive) | -0.193 (inactive) | 0.155 (inactive) | 2.34 (inactive) | 1.09 | 0.106 | 0.877 | 0.383 | 1.74
COCC(=C=CC[C@H](O)c1ccc(CO)o1)CCO | 1.28 | 0.58 | 0.646 | 0.501 | 1.3 | 1.14 | 0.0889 | 0.915 | 0.277 | -0.561 (inactive) | 0.181 | -0.25 (inactive) | 0.308 (inactive) | 1.51 (inactive) | -0.255 (inactive) | 0.141 | -0.003 | 0.494 | 0.246 | 1.99
Cc1cc(C)c(C(O)C2C=CC3C(=O)N(c4ccccc4)C(=O)C3N2Nc2ccccc2F)c(C)c1 (stereo not given) | 1.29 | -0.103 | 0.39 | 0.859 | 0.0286 | -0.435 | -0.909 | -0.589 | 0.403 | -0.746 (inactive) | -0.122 | 0.224 (inactive) | -0.386 (inactive) | 0.44 (inactive) | -0.425 (inactive) | 0.563 | 0.122 | -0.489 | -0.395 | 0.0807
CC(C)(C)OC(=O)COc1cccc(C(=O)CCN2CCOCC2)c1 | -0.413 | 0.355 | -0.272 | 0.226 | -0.35 | -0.284 | 0.583 | -0.57 | -0.0945 | -2.13 (inactive) | -0.143 | -1.13 (inactive) | 2.34 (inactive) | 0.416 (inactive) | 12.2 (active) | -0.081 | 0.034 | -1.01 | -0.646 | 0.216
O=C1C2C=CC(C(O)C3CC=CCC3)N(Nc3ccccc3)C2C(=O)N1c1ccccc1 (stereo not given) | 0.41 | 1.21 | 1.17 | 0.944 | 1.27 | 0.119 | -1.15 | 0.135 | 0.458 | -0.313 (inactive) | -0.0727 | -2.74 (inactive) | -0.879 (inactive) | 0.426 (inactive) | 0.305 (inactive) | 0.801 | 0.292 | -0.235 | 0.687 | -0.143
CC(C)NC(=O)[C@@]1(C)c2ccccc2C(=O)N(Cc2ccc(OC(F)(F)F)cc2)[C@H]1c1ccc(CO)cc1 | 0.22 | -0.14 | -0.232 | -0.535 | -0.333 | -0.843 | -0.19 | -1.44 | -0.641 | -0.183 (inactive) | -0.766 | -1.98 (inactive) | -0.539 (inactive) | -0.411 (inactive) | -1.48 (inactive) | -0.933 | -0.183 | -2.23 | 0.492 | -0.354
CCOC(=O)C[C@H]1[C@H](OC(=O)c2ccc(C(=O)c3ccccc3)cc2)[C@@H](NC(=O)CC(C)C)c2cc(OCCCO)ccc2N1C(=O)c1ccccc1 | 0.152 | 1.11 | 0.188 | 0.965 | 0.839 | 0.609 | 1.63 | 1.26 | 0.227 | -0.675 (inactive) | 0.154 | -0.133 (inactive) | -0.367 (inactive) | 3.01 (inactive) | -0.443 (inactive) | 1.17 | -0.0131 | 0.125 | 0.442 | 1.32
COCCCNC(=O)[C@@H]1c2ccccc2C(=O)N(C(C)C)[C@H]1c1ccc(CO)cc1 | -0.255 | -0.264 | 0.37 | -0.335 | 0.681 | 0.105 | 0.448 | -0.109 | -0.199 | -0.604 (inactive) | 0.389 | -0.293 (inactive) | 0.701 (inactive) | -0.179 (inactive) | 0.312 (inactive) | -0.337 | -0.045 | -0.17 | 0.0072 | 0.499
C=CCNC(=O)[C@@H]1[C@H]2C(=O)O[C@H](c3ccccc3)[C@H](c3ccccc3)N2[C@H](c2ccc(O)cc2)[C@@]12C(=O)N(C(=O)OCCOC)c1ccc(C#CC3=CCCCC3)cc12 | 1.11 | 1.19 | 0.664 | 0.708 | 1.27 | 1.54 | -0.22 | 0.701 | 0.729 | -0.959 (inactive) | 0.432 | -2.12 (inactive) | 0.411 (inactive) | 0.346 (inactive) | -0.0705 (inactive) | 0.268 | 0.0705 | 0.87 | 0.686 | 1.86
